# In PubChem BioAssay (NCATS):
# Results filed as inconclusive are left out. A number with no mark means an inactive call. Calls of active or inactive are those of the source. The call rests on the fitted dose curve; tested in HEK293 reporter line.
# Assay: qHTS for Inhibitors of the Functional Ribonucleoprotein Complex (vRNP) of Lassa (LASV) Arenavirus: LASV Primary Screen - GLuc reporter signal (AID 1347082); further: nearly all actives have a fitted effect of over 60% in size
# Conditions: LASV minigenome vRNP, Gaussia luciferase reporter; series mostly up to 57.5 µM; activity change, negative = inhibition: at the top concentration
# On the % scale 0 is the no-effect control and ±100 the full control effect.
Compound,"activity change, negative = inhibition",Potency
CN(C)[C@@H]1C(=O)C(C(N)=O)=C(O)[C@@]2(O)C(=O)C3=C(O)c4c(O)cccc4C[C@H]3C[C@@H]12,-8.92%,–
COc1cc(NS(=O)(=O)c2ccc(N)cc2)nc(C)n1,17.7%,–
Cc1ccc(O)c2ncccc12,2.21%,–
COc1ccccc1OCC1CNC(=O)O1 (stereo not drawn),14.1%,–
O=C(OCc1ccccc1)c1ccccc1,-1.22%,–
Nc1ccc(S(N)(=O)=O)cc1,–,inactive
Cc1cc2c(cc1S(N)(=O)=O)S(=O)(=O)CCC2,-3.95%,–
Nc1ccc(C(=O)O)cc1,2.48%,–
O=C(COCCOCCOCC(=O)Nc1c(I)cc(I)c(C(=O)O)c1I)Nc1c(I)cc(I)c(C(=O)O)c1I,-5.13%,–
O=C(C1CCCCC1)N1CC(=O)N2CCCc3ccccc3C2C1 (stereo not drawn),-9.94%,–
Cc1nnc(C(C)C)n1C1C[C@H]2CC[C@@H](C1)N2CC[C@H](NC(=O)C1CCC(F)(F)CC1)c1ccccc1 (stereo partly drawn),-1.69%,–
CO[C@H]1C[C@@H]2CC[C@@H](C)[C@@](O)(O2)C(=O)C(=O)N2CCCC[C@@H]2C(=O)O[C@H]([C@@H](C)C[C@@H]2CC[C@H](O)[C@H](OC)C2)CC(=O)[C@H](C)C=C(C)[C@@H](O)[C@@H](OC)C(=O)[C@H](C)C[C@H](C)C=CC=CC=C1C,-43.9%,–
Cc1cc(=O)n(-c2ccccc2)n1C,10.3%,–
CN(C)CCOC(=O)C(c1ccccc1)C1(O)CCCC1 (stereo not drawn),0.419%,–
CN1C(CSCC(F)(F)F)Nc2cc(Cl)c(S(N)(=O)=O)cc2S1(=O)=O (stereo not drawn),-15.1%,–
NS(=O)(=O)c1cc2c(cc1C(F)(F)F)NC(Cc1ccccc1)NS2(=O)=O (stereo not drawn),3.67%,–
Nc1ccc(S(=O)(=O)Nc2ccc(Cl)nn2)cc1,14.2%,–
CC(=O)Nc1c(I)c(NC(C)=O)c(I)c(C(=O)O)c1I,4.53%,–
C#CCN[C@@H]1CCc2ccccc21,–,inactive

Compound,"activity change, negative = inhibition",Potency
CCOC(=O)C1=C(C)NC(C)=C(C(=O)OC)C1c1cccc([N+](=O)[O-])c1 (stereo not drawn),–,inactive
CCOC(=O)c1ccc(OCCN2C[C@H](O)[C@@H](O)[C@H](O)[C@H]2CO)cc1,-8.48%,–
O=C(OCCN1CCOCC1)c1cccnc1Nc1cccc(C(F)(F)F)c1,6.65%,–
Clc1ccc2nsnc2c1NC1=NCCN1,–,inactive
CCCCOC(=O)c1ccc(O)cc1,-12.7%,–
CCCCCCCCCCCCCCCCCCN(C)C,0.126%,–
C=CC(N)CCC(=O)O (stereo not drawn),-0.572%,–
O=C(O)CSCC(=O)NC1CCSC1=O (stereo not drawn),–,inactive
CCC(=O)c1c(O)cc(O)cc1O,-8.71%,–
COc1cc(O)cc(O)c1,3.1%,–
O=C(CCN1CCC(c2ccccc2)C1)c1ccc2c(c1)OCCO2 (stereo not drawn),-10.4%,–
CCOC(=O)[C@H](CCc1ccccc1)N[C@@H](C)C(=O)N1[C@H](C(=O)O)C[C@H]2CCCC[C@@H]21,13.6%,–
COc1ccc(C2C(=O)c3ccccc3C2=O)cc1,4.55%,–
OC1(c2ccccc2)CCNCC1,-8.13%,–
COC(=O)/C=C\C(=O)OC,-10.3%,–
CO[C@@]1(NC(=O)CSC[C@@H](N)C(=O)O)C(=O)N2C(C(=O)O)=C(CSc3nnnn3C)CS[C@@H]21,-3.74%,–
CC1CN(c2cc3c(cc2F)c(=O)c(C(=O)O)cn3-c2ccc(F)cc2F)CCN1 (stereo not drawn),7.88% [at 5.82 µM],–
NC(=O)c1cccnc1,-1.05%,–
CCCCOCCOC(=O)c1cccnc1,-0.628%,–
